Consider five molecules from PubChem BioAssay.

Assay [1] deals with PRMT1 (protein arginine N-methyltransferase 1). In words: small molecules binding arginine methyltransferase PRMT1 – biochemical, small-molecule microarray, 635 nm fluorescence, primary screen (AID 1088).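 Note: binding of Prmt1 protein to compounds spotted on small-molecule microarray slides.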 Conditions: higher = more signal.
Assay [2] can be described thus: growth effects on S. cerevisiae YJM789 – YJM789 clinical isolate, OD600, 24 h, basal, primary screen (AID 1089).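 Note: growth of clinical yeast isolate S. cerevisiae YJM 789 seeded 1000 cells per well; test concentration not given here.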 Particulars: higher = more signal, called active from +8 up or from −8 down.
Assay [3] is described as follows: S. pombe growth modifiers, basal conditions – strain 972, OD600, 24 h, no modulator, primary screen (AID 1090).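 Note: basal condition with compound alone and no growth modifier present; test concentration not given here.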 Conditions: S. pombe 972 growth, higher = more signal, called active from +8 up or from −8 down.
A short description of assay [4]: budding yeast growth modifiers under rapamycin – strain BY4716, OD600, 96 h, primary screen (AID 1091). Note: test concentration not given here. Particulars: S. cerevisiae BY4716 + rapamycin, higher = more signal, called active from +8 up or from −8 down.
For assay [5], the target named is Torsin-1A-interacting protein 2 (Homo sapiens) (UniProt Q8NFQ8). In words: small molecules binding lysate-expressed LULL1 – cell lysate, human LULL1 lysate, 635/667 nm fluorescence, primary screen (AID 1092).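 Note: probe is lysate of COS7 cells overexpressing human LULL1; score merges per-feature 667 nm fluorescence with signal-to-noise.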 Conditions: small-molecule microarray, hLULL1 lysate binding, 635 nm fluorescence; higher = more signal.
Chain of Torsin-1A-interacting protein 2 (Homo sapiens) (Q8NFQ8 whole entry, looked up): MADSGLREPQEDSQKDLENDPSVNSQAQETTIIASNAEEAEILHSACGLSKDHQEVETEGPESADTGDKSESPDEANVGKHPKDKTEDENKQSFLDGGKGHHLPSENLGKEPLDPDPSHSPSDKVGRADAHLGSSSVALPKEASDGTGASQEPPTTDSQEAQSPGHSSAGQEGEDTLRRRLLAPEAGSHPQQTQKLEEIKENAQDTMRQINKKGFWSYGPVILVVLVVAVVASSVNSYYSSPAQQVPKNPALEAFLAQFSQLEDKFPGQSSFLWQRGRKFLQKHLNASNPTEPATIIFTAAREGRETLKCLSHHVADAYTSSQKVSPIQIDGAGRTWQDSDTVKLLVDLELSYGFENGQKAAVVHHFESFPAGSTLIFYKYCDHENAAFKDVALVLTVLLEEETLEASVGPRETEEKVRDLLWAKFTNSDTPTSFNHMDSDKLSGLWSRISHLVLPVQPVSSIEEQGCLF
The nature of assay [6]: optical density change of DRC41 E. coli – strain DRC41, OD650, 24 h, E. coli filamentation project, primary screen (AID 1093).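 Note: MC1000 strain lacking acrAB efflux and sulA so SOS filamentation is blocked; test concentration not given here.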 Particulars: E. coli DRC41 growth, higher = more signal, called active from +8 up or from −8 down.
Assay [7] in a line: probe aLefty2 binding to arrayed compounds – biochemical, biotinylated probe, 635/667 nm fluorescence, primary screen (AID 1094).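 Note: score merges spot fluorescence near 667 nm with spot signal-to-noise ratio.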 Particulars: small-molecule microarray, higher = more signal.
Assay [8] relates to Noggin (protein binding on small-molecule microarray). Put plainly: small molecules binding Noggin protein – biochemical, 635/667 nm fluorescence, primary screen (AID 1095).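 Note: score merges 667 nm feature fluorescence with signal to noise over triplicate slides.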 Particulars: 635 nm fluorescence, higher = more signal.
For assay [9], the target named is Neurogenic locus notch homolog protein 3 (Homo sapiens) (UniProt Q9UM47). In words: small molecules binding NOTCH3 protein – biochemical, 635/667 nm fluorescence, primary screen (AID 1096). Conditions: small-molecule microarray, 635 nm fluorescence, higher = more signal.
Chain of Neurogenic locus notch homolog protein 3 (Homo sapiens) (Q9UM47 whole entry, looked up): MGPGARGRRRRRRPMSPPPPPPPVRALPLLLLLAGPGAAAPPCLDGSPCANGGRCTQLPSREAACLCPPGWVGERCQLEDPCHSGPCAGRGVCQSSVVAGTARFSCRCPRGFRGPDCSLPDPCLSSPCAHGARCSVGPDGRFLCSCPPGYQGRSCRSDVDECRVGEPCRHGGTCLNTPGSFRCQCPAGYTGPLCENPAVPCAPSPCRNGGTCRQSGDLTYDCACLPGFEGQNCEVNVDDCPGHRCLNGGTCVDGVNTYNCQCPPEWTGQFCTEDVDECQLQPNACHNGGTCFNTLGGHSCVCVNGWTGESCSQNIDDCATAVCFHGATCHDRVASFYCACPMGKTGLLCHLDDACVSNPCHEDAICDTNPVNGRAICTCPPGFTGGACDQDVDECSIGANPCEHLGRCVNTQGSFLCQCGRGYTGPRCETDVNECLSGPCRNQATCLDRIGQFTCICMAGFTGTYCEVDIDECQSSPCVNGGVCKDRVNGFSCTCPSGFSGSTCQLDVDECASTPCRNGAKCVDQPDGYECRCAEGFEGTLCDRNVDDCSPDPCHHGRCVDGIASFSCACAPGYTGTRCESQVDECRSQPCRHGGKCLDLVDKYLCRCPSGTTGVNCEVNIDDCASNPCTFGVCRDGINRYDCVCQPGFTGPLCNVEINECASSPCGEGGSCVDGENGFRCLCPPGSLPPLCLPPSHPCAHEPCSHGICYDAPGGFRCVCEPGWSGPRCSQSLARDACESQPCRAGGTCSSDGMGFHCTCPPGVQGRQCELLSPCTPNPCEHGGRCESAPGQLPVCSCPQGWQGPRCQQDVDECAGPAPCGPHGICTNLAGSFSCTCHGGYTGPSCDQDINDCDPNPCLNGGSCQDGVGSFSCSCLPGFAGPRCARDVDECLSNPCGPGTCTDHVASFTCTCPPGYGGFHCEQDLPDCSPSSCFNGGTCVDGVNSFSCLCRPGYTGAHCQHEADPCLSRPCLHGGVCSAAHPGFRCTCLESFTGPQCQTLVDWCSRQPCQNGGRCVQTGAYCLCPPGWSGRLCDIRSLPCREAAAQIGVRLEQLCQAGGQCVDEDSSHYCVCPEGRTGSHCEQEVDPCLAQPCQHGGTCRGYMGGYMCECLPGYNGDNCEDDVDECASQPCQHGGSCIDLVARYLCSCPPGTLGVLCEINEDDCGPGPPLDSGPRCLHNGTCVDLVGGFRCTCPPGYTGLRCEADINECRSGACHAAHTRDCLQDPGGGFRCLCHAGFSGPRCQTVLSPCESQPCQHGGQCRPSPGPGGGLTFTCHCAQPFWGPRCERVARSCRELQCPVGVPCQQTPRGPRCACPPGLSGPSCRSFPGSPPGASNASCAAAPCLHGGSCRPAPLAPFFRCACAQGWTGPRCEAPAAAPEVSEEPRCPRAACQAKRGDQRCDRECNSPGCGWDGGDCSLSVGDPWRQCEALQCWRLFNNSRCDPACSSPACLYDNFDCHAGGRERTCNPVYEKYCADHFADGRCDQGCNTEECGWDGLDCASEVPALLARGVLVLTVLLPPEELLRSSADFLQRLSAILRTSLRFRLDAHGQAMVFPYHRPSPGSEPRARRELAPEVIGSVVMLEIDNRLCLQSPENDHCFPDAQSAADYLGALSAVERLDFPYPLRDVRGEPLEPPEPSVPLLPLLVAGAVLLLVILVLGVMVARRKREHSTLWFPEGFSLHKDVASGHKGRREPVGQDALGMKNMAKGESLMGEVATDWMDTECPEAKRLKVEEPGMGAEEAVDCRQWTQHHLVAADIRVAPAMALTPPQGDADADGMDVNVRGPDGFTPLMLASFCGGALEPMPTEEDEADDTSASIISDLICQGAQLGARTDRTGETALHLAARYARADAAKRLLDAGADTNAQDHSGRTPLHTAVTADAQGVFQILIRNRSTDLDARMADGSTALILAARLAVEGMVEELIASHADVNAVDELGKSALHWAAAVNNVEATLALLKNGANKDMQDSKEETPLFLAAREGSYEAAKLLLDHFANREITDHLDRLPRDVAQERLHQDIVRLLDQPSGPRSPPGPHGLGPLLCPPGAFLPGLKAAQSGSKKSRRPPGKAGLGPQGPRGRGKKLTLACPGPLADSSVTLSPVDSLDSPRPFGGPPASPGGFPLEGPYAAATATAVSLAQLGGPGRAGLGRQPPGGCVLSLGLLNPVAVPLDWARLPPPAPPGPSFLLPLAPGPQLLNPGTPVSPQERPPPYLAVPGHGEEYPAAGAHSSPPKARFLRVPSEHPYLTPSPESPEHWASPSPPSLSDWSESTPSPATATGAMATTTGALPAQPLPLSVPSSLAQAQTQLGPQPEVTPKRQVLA
Assay [10] is described as follows: probe aEGFR binding to arrayed compounds – biochemical, biotinylated probe, 635/667 nm fluorescence, primary screen (AID 1097).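 Note: probe is a biotinylated anti-EGFR antibody binding compounds printed on slides; score combines fluorescence near 667 nm and signal to noise of each spot.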 Conditions: small-molecule microarray, higher = more signal.
Assay [11] concerns Plasmodium falciparum Sir2 (PF13_0152, Sir2A). In words: Plasmodium falciparum Sir2A binding compounds – biochemical, small-molecule microarray, 635 nm fluorescence, primary screen (AID 1098).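 Note: score merges spot fluorescence intensity with its signal-to-noise ratio.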 Conditions: fluorescence 635 nm, higher = more signal.
Assay [12] can be described thus: probe aDKK1 binding to arrayed compounds – biochemical, biotinylated probe, 635/667 nm fluorescence, primary screen (AID 1099).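 Note: score merges 667nm spot fluorescence with signal to noise across triplicate slides; reference of the scale not given here.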 Conditions: small-molecule microarray, higher = more signal.
Assay [13] is described as follows: probe aCHRDL2 binding to arrayed compounds – biochemical, biotinylated probe, 635/667 nm fluorescence, primary screen (AID 1100). Conditions: small-molecule microarray, higher = more signal.
Assay [14] can be described thus: change in splice reporter luminescence, either direction, cell-based, HEK293, spliceosome inhibition project, primary screen (AID 1101).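 Note: HEK293 cells carrying a splicing-competent luciferase reporter gene; test concentration not given here.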 Conditions: HEK293 splicing luciferase reporter, 24 h, higher = more signal, called active from +8 up or from −8 down.
Assay [15] has as its target Fibroblast growth factor 10 (Homo sapiens) (UniProt O15520). In words: compounds binding fibroblast growth factor 10 – biochemical, small-molecule microarray, 635 nm fluorescence, primary screen (AID 1102). Particulars: FGF10 binding, fluorescence 635 nm, higher = more signal.
Assay [16] has as its system glycogen synthase kinase-3 (GSK3A per assay name; protocol says GSK3B). Put plainly: compounds binding glycogen synthase kinase-3 – biochemical, small-molecule microarray, 635 nm fluorescence, GSK3A, primary screen (AID 1103). Note: the record names both GSK3A and GSK3B. Conditions: fluorescence 635 nm, higher = more signal.
Assay [17] concerns the target Epidermal growth factor receptor (Homo sapiens) (UniProt P00533). Put plainly: compounds binding epidermal growth factor receptor – biochemical, small-molecule microarray, 635 nm fluorescence, primary screen (AID 1104).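 Note: score merges 667 nm emission intensity with spot signal to noise over triplicate slides.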 Conditions: EGFR binding, higher = more signal.
In assay [18] the target is Follistatin-related protein 3 (Homo sapiens) (UniProt O95633). Put plainly: compounds binding follistatin-related protein 3 – biochemical, small-molecule microarray, 635 nm fluorescence, primary screen (AID 1105).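 Note: score merges emission near 667 nm and signal to noise per printed spot across three slides.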 Conditions: FSTL3 binding, higher = more signal.
Chain of Follistatin-related protein 3 (Homo sapiens) (O95633 whole entry, looked up): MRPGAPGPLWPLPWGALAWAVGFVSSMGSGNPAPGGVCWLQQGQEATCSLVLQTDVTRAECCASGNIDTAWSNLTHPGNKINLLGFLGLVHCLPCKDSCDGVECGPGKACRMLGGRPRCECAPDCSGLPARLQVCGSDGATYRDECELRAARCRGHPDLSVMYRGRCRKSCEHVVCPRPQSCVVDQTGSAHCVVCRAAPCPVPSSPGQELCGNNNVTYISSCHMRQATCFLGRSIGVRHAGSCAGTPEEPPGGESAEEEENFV
Assay [19] has as its target Dickkopf-related protein 1 (Homo sapiens) (UniProt O94907). In words: small molecules binding DKK1 protein – biochemical, small-molecule microarray, 635 nm fluorescence scan, primary screen (AID 1106).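 Note: score merges emission near 667 nm with signal to noise over three replicate slides.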 Conditions: higher = more signal.
For assay [20], the system named is Inhibin beta A chain (activin A). In words: small molecules binding activin A – biochemical, small-molecule microarray, 635 nm fluorescence scan, primary screen (AID 1107).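 Note: mouse activin A protein probed at 4.33 µg/mL on printed slides; score merges bound-protein fluorescence near 667 nm with spot signal-to-noise.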 Conditions: INHBA, higher = more signal.

Activity calls are given as the source filed them.

Chain of Fibroblast growth factor 10 (Homo sapiens) (O15520 whole entry, looked up): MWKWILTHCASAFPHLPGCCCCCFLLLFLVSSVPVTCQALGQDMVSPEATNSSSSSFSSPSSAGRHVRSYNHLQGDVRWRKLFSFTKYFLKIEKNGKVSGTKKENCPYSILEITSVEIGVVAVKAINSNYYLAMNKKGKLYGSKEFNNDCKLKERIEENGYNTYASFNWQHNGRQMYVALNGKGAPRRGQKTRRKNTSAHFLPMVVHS
Chain of Dickkopf-related protein 1 (Homo sapiens) (O94907 whole entry, looked up): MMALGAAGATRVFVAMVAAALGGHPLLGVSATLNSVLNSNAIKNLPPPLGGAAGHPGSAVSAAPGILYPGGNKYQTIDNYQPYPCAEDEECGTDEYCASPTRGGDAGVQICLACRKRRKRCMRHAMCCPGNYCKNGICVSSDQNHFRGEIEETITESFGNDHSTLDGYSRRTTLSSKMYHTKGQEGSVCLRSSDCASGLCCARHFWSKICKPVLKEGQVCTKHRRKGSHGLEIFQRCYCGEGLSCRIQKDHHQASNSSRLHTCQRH
Chain of Epidermal growth factor receptor (Homo sapiens) (P00533 whole entry, looked up): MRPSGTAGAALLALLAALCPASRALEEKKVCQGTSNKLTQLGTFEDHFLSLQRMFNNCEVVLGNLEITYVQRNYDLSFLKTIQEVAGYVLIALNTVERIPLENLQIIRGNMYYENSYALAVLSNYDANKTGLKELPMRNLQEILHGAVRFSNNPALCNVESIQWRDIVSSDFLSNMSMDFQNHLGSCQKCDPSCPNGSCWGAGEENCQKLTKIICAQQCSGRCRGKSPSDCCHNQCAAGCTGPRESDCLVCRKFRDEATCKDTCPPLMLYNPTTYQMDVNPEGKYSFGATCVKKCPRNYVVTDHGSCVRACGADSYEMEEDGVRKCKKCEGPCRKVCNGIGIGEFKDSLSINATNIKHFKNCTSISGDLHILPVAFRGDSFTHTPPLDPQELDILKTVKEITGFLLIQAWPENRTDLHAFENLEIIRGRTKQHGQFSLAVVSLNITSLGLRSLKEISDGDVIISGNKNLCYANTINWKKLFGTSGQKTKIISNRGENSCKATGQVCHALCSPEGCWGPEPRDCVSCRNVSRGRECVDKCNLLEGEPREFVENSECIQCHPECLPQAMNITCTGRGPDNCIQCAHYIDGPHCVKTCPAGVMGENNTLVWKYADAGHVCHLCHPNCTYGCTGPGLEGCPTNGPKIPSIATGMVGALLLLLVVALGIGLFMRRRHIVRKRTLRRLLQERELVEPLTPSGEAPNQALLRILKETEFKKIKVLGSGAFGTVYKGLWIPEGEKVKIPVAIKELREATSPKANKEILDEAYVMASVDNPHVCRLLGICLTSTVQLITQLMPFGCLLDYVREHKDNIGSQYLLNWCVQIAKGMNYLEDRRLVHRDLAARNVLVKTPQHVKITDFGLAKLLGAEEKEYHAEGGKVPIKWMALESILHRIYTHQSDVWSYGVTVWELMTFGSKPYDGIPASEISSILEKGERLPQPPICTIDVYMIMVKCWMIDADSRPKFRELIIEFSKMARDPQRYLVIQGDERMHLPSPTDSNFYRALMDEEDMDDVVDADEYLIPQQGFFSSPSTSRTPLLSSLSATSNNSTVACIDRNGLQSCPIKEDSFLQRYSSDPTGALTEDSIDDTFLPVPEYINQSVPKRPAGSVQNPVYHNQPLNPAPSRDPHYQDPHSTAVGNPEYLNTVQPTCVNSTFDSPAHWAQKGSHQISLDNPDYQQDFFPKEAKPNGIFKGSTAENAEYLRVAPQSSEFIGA

On to `CON(C)C(=O)c1nnc2c(n1)[nH]c1ccccc12`, for which the composite z-score in assay [1] was 0.194; in [5], 0.3; in assay [7], -0.0931; in [8], 0.586; in assay [9] it was 0.483; in assay [10], -0.121. In addition, the composite z-score in assay [11] is 0.214; in assay [12] it was 0.256; in assay [13] it was -0.0786; in assay [15], 0.692; in [16], 0.217; in assay [17] it was 0.319. Besides, the composite z-score is 0.651 in assay [18], 0.377 in assay [19] and 0.221 in [20]. Also, the z-score in [2] is -0.545 (inactive); in assay [3], 0.577 (inactive); in assay [4], -0.298 (inactive); in assay [6], 0.816 (inactive); in [14], -0.562 (inactive).

For the molecule `COC(=O)[C@H](C)NC(=O)CCC1CC(OC(=O)NCCc2ccc(F)cc2)CC2(CCCC(COC(=O)NCCc3ccccc3OC)O2)O1` (stereo not given in full), the composite z-score in assay [1] was 1.11; in assay [5], 1.16; in [7], -0.0916; in assay [8] it was 0.452; in [9], 1.09; in [10] it was 0.104. Further, the composite z-score in assay [11] was 0.557; in assay [12] it was -0.0554; in assay [13], -0.494; in assay [15] it was 1.11; in [16], 1.05; in assay [17], 0.484. For the same molecule, the composite z-score in [18] came out at 1.16; in [19], 1.26; in assay [20] it was 0.176. Moreover, the z-score in assay [2] is 0.522 (inactive); in [3], 0.89 (inactive); in [4], 0.896 (inactive); in assay [6] it was -0.0328 (inactive); in assay [14] it was -0.221 (inactive).

Take `O=C1[C@H]2[C@H]3[C@H](O)[C@H](O)CC(=NOCc4ccccc4)[C@H]3CC[C@H]2C(=O)N1C1CCCCC1`: the composite z-score is 0.542 in assay [1]; 1.23 in assay [5]; -0.162 in assay [7]; 0.423 in assay [8]; 1.14 in [9]; -0.0691 in assay [10]. The composite z-score was 0.817 in assay [11]; -0.163 in assay [12]; -0.301 in [13]; 0.378 in [15]; 0.338 in assay [16]; 0.511 in assay [17]. Further, the composite z-score in assay [18] was 0.448; in assay [19], 0.79; in [20] it was -0.0077. Moreover, the z-score in assay [2] is -0.577 (inactive); in assay [3], -0.355 (inactive); in assay [4] it was -0.858 (inactive); in assay [6], 0.119 (inactive); in assay [14], 0.395 (inactive).

With `C[C@@H]1CC[C@H]2C(=O)OC(CN3C(=O)c4ccccc4C3=O)CN2[C@H]1c1ccc(Br)cc1` (stereo not given in full), the composite z-score in assay [1] is 0.658; in assay [5] it was 1.38; in assay [7], -0.185; in assay [8] it was -0.263; in [9], 0.361; in assay [10], -0.0703. Also, the composite z-score in assay [11] was 0.532; in [12] it was -0.117; in assay [13], -0.0788; in assay [15], 0.398; in assay [16] it was -0.0067; in [17], 0.13. Further, the composite z-score in assay [18] was -0.234; in [19], 0.383; in assay [20] it was 0.74. Further, the z-score in [2] was 0.341 (inactive); in assay [3] it was 0.35 (inactive); in assay [4], -0.338 (inactive); in assay [6], 0.725 (inactive); in assay [14], 0.5 (inactive).

Consider `CO[C@H]1COC(=O)[C@H](C)COC(=O)[C@H](C)NC(=O)CC=C[C@H]1C`, for which the composite z-score in [1] was 1.34; in [5], 0.449; in [7], -0.166; in assay [8], 1.29; in [9], 0.696; in assay [10] it was -0.122. Also, the composite z-score in [11] is 0.378; in [12], -0.579; in assay [13], -1.42; in [15], 1.07; in assay [16], 1.24; in assay [17], 1.54. Moreover, the values for the composite z-score in [18], in assay [19] and in assay [20] were 1.51, 1.28 and 0.843, respectively. Moreover, the z-score in assay [2] was -0.301 (inactive); in assay [3], -0.296 (inactive); in assay [4], -0.253 (inactive); in [6] it was 0.828 (inactive); in [14], 0.0547 (inactive).
